The source made the active and inactive calls. The calls were made as follows: active = hit-call score of the fitted dose curve at least 0.9, where 1 is the maximum; inactive = score below 0.9.
Assay: ATG_M_61_CIS: Attagene CIS-FACTORIAL HepG2 Assay for M61 Transcription Factor (Internal Marker) (AID 2282937)
Conditions: HepG2 Attagene CIS-FACTORIAL M61 internal marker reporter; actives raise or lower the signal
Protocol: ATG_CIS is a cell-based, multiplexed-readout assay that uses HepG2, a human liver cell line, with measurements taken at 24 hours after chemical dosing in a 24-well plate.ATG_M_61_CIS is one of 52 assay component(s) measured or calculated from the ATG_CIS assay. It is designed to make measurements of mRNA induction, a form of inducible reporter, as detected with fluorescence intensity signals by Reverse transcription polymerase chain reaction (RT-PCR) and Capillary electrophoresis technology.Data from the assay component ATG_M_61_CIS was analyzed into 1 assay endpoint. This assay endpoint, ATG_M_61_CIS, was analyzed with bidirectional fitting relative to DMSO as the negative control and baseline of activity. Using a type of inducible reporter, measures of mRNA for gain or loss-of-signal activity can be used to understand the background control at the transcription factor-level as they relate to the gene . Furthermore, this assay endpoint can be referred to as a secondary readout, because this assay has produced multiple assay endpoints where this one serves a background control function. To generalize the intended target to other relatable targets, this assay endpoint is annotated to the background measurement intended target family, where the subfamily is internal marker.
Human liver HepG2 cells are transiently transfected with multiple reporter transcription units (MRTUs) in 6-well plates using FuGene 6 reagent (Roche; 3 ml FuGene/1 mg DNA). The MRTU constructs are regulated by a cis-regulating element (promoter). […] A major difference between the CIS and TRANS system is that in CIS activities of endogenous TFs are measured, whereas the TRANS assay evaluates changes in activities of exogenous, chimeric NR-Gal4 proteins. […] At the end of 24 hour incubation, total RNA was isolated using TriZol reagent (Invitrogen). The isolated RNA is then reverse-transcribed using oligo(dT) primer and Mo-MLV reverse transcriptase (Invitrogen) with DNAse I (Ambion) treatment for 30 min. The one-tenth of the produced cDNA was amplified by PCR using Taq DNA polymerase (Invitrogen) and two reporter sequence-specific primers. The PCR products were fluorescently labeled by primer extension with 6-arboxyfluorescein (6-FAM) 5'-labeled reporter sequence-specific primer (2 min at 95 C, 20 s at 68 C and 10 min at 72 C) and these products were digested with 5U of HpaI (New England Biolabs) for 2h at 37 C. The fragments were purified using Qiaquick PCR columns (Qiagen), analyzed on an ABI 3130xL genetic analyzer (Applied Biosystems) with peak positions identified by using a set of X-rhodamine (ROX)-labeled MapMarker1000 molecular weight standards (BioVentures). The raw capillary electrophoresis data was processed using Attagraph software (Attagene).

Row | Compound | outcome
1 | CO[Si](OC)(c1ccccc1)c1ccccc1 | inactive
2 | Cc1cccc(N(C)C)c1 | inactive
3 | CC/C=C\CCOC(=O)c1ccccc1 | inactive
4 | OCC(F)(F)C(F)(F)C(F)(F)C(F)(F)C(F)(F)C(F)F | inactive
5 | FC(F)(F)C(F)(F)C(F)(F)C(F)(F)C(F)(F)C(F)(F)C(F)(F)I | inactive
6 | FC(F)(F)C(F)(F)C(F)(F)C(F)(F)C(F)(F)C(F)(F)C(F)(F)Br | inactive
7 | O=C(O)C(F)(F)C(F)(F)C(F)(F)C(F)(F)C(F)(F)C(F)(F)C(F)(F)C(F)(F)Cl | inactive
8 | O=C(Cl)C(F)(F)C(F)(F)C(F)(F)C(F)(F)C(F)(F)C(F)(F)C(F)(F)C(F)(F)F | inactive
9 | CN(C)Cc1ccccc1O | inactive
10 | FC(F)(F)C(F)(F)C(F)(F)C(F)(F)C(F)(F)C(F)(F)CCS | inactive
11 | O=S(=O)(OCCOC(F)(F)F)C(F)(F)F | inactive
12 | C=CC(F)(F)C(F)(F)C(F)(F)C(F)(F)C(F)(F)C(F)(F)C(F)(F)C(F)(F)C=C | inactive
13 | CCN(Cc1cccc(S(=O)(=O)O)c1)c1ccc(C(=C2C=CC(=[N+](CC)Cc3cccc(S(=O)(=O)O)c3)C=C2)c2ccc(O)cc2S(=O)(=O)[O-])cc1 | inactive
14 | O=C(O)C(F)(F)C(F)(F)OC(F)(F)F | inactive
15 | CCCCNc1ccccc1 | inactive
16 | OCC(F)(F)C(F)(F)C(F)(F)F | inactive
17 | FC(F)(F)C(F)(F)C(F)(F)CI | inactive
18 | CC(=O)Nc1ccc(N=Nc2cc(C)ccc2O)cc1 | inactive
19 | O[Si](c1ccccc1)(c1ccccc1)c1ccccc1 | inactive
20 | FC(F)(F)C(F)(F)C(F)(F)C(F)(F)CCI | inactive

Row | Compound | outcome
21 | FC(F)(Br)C(F)(F)C(F)(F)C(F)(F)C(F)(F)C(F)(F)Br | inactive
22 | O=C(OCCOCCOCCOC(=O)c1ccccc1)c1ccccc1 | inactive
23 | FC(F)(F)C(F)(F)C(F)(F)C(F)(F)C(F)(F)C(F)(F)CC1CO1 (stereo not given) | inactive
24 | Nc1ccc(S(=O)(=O)Nc2nccs2)cc1 | inactive
25 | FC1CC(F)(F)C(F)(F)C1(F)F (stereo not given) | inactive
26 | Nc1cc(Cl)c(N)c(Cl)c1 | inactive
27 | c1ccc(B(c2ccccc2)c2ccccc2)cc1 | inactive
28 | C=CC(=O)OCC(F)(F)C(F)(F)C(F)(F)C(F)(F)C(F)(F)C(F)(F)C(F)(F)F | inactive
29 | FC(F)(F)C(F)(F)C(F)(F)C(F)(F)C(F)(F)C(F)(F)C(F)(F)C(F)(F)CCS | inactive
30 | CC(Cc1ccc(O)c(O)c1)C(C)Cc1ccc(O)c(O)c1 (stereo not given) | inactive
31 | C=CC(=O)OCC(F)(F)C(F)(F)C(F)(F)C(F)(F)COC(=O)C=C | inactive
32 | O=C(O)C(F)(OC(F)(F)C(F)(OC(F)(F)C(F)(OC(F)(F)C(F)(F)C(F)(F)F)C(F)(F)F)C(F)(F)F)C(F)(F)F (stereo not given) | inactive
33 | CCCCCCCOC(=O)c1ccccc1C(=O)OCCCCCCC | inactive
34 | CC(C)(C)c1ccc(OC2CCCCC2O)cc1 (stereo not given) | inactive
35 | CNC(=S)NC | inactive
36 | NC(=O)C(F)(F)C(F)(F)C(F)(F)C(F)(F)F | inactive
37 | CC(C)c1ccccc1N | inactive
38 | CC/C=C\CCOC(C)=O | inactive
39 | O=C(O)C(F)(F)C(F)(F)C(F)(F)F | inactive
40 | CC(C)=CCCC(C)CCOC(=O)C(C)C (stereo not given) | inactive

From PubChem BioAssay (EPA / NIEHS)
